According to PubChem BioAssay (NCATS):
Results filed as inconclusive are left out. A number with no mark means an inactive call. The source made the active and inactive calls. Calls follow the shape of the dose curve; as a rule, active = well fitted inhibition curve with a large enough effect; inconclusive = small, poorly fitted or top-dose-only effect; inactive = flat fitted curve, though single readings scatter.

experiment: P-glycoprotein substrates identified in KB-8-5-11 adenocarcinoma cell line, qHTS therapeutic library screen (AID 1346987); conditions: KB-8-5-11 (P-gp overexpressing) viability, CellTiter-Glo, 72 h; series mostly up to 44.5 µM; activity change, negative = cytotoxicity: at the top concentration; also: nearly all actives have a fitted effect of over 65% in size
How it was run: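 KB-8-5-11, a colchicine-selected P-gp-overexpressing KB-3-1 subline, was grown without colchicine for the assay. Cells were seeded at 500 cells/well, dosed in concentration-response and incubated 72 h at 37 degree C, 5% CO2. Viability was read by CellTiter-Glo luminescence.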
% is scaled to controls: 0 for no effect and ±100 for the full control effect; potency is read from the fitted curve at half-maximal effect.

Row | SMILES | activity change, negative = cytotoxicity | Potency | outcome
1 | CC1(C)CCCC2(C)C(C(=O)O)=CCC12 (stereo unspecified) | -2.8% |  | 
2 | CCNC(=O)C1OC(n2cnc3c(N)nc(NCCc4ccc(CCC(=O)O)cc4)nc32)C(O)C1O (stereo unspecified) | -5.42% |  | 
3 | Cc1cc(C(=O)N2Cc3cnn(C)c3Nc3ccccc32)ccc1CNC(=O)N1CCC[C@H]1C(=S)N1CCCN(C)CC1 | 5.53% |  | 
4 | C=C1C(=O)O[C@H]2[C@H]1CC/C(C)=C/CC[C@@]1(C)O[C@@H]21 | -12.6% |  | 
5 | COC1CC(O[C@H]2CC[C@@]3(C)C(=CC[C@]4(O)C3[C@H](OC(C)=O)[C@@H](OC(=O)c3ccccc3)[C@]3(C)[C@@H](C(C)=O)CC[C@@]34O)C2)OC(C)C1OC1CC(OC)C(OC2CC(OC)C(OC3OC(C)C(OC4OC(CO)C(O)C(O)C4O)C(OC)C3O)C(C)O2)C(C)O1 (stereo partly specified) | 1.94% [at 9.29 µM] |  | 
6 | CC(C)=CCC[C@](C)(O[C@@H]1O[C@H](CO)[C@@H](O)[C@H](O)[C@H]1O)[C@H]1CC[C@]2(C)[C@@H]1[C@H](O)CC1[C@@]3(C)CC[C@H](O)C(C)(C)C3[C@@H](O[C@@H]3O[C@H](CO)[C@@H](O)[C@H](O)[C@H]3O)C[C@]12C (stereo partly specified) | 9.51% [at 17.3 µM] |  | 
7 | C=CC(=O)Nc1cccc(Nc2nc(Nc3ccc(N4CCN(C(C)=O)CC4)cc3OC)ncc2C(F)(F)F)c1 |  | 20.6 µM (active) | 
8 | CC12CCC(C(OC3OC(COC4OCC(O)(CO)C4O)C(O)C(O)C3O)C1)C(C)(C)O2 (stereo unspecified) |  |  | inactive [at 17.3 µM]
9 | C=CC1C(OC2OC(CO)C(O)C(O)C2O)OC=C2C(=O)N3C(C(=O)O)Cc4c([nH]c5ccccc45)C3CC21 (stereo unspecified) |  |  | inactive [at 17.3 µM]
10 | C[C@@H]1O[C@@H](O[C@H]2[C@H](O)[C@@H](O)[C@H](OC[C@H]3O[C@@H](OC(=O)[C@]45CCC(C)(C)C[C@H]4C4=CCC6[C@@]7(C)CC[C@H](O[C@@H]8OC[C@H](O)[C@H](O[C@@H]9O[C@H](CO)[C@@H](O)[C@H](O)[C@H]9O)[C@H]8O)[C@@](C)(CO)C7CC[C@@]6(C)[C@]4(C)CC5)[C@H](O)[C@@H](O)[C@@H]3O)O[C@@H]2CO)[C@H](O)[C@H](O)[C@H]1O (stereo partly specified) |  |  | inactive [at 9.29 µM]
11 | CC1(C)CC[C@]2(C(=O)O[C@@H]3O[C@H](CO)[C@@H](O)[C@H](O)[C@H]3O)CC[C@]3(C)C(=CCC4[C@@]5(C)CC[C@H](O[C@@H]6O[C@H](C(=O)O)[C@@H](O)[C@H](O[C@@H]7O[C@H](CO)[C@H](O)[C@H](O)[C@H]7O)[C@H]6O)C(C)(C)C5CC[C@]43C)C2C1 (stereo partly specified) |  |  | inactive [at 9.29 µM]
